From PubChem BioAssay (Tox21)
Records with an inconclusive call do not appear. Where a call stands in place of a potency, no number is given. The source holds several records for some structures; these can differ, active in one and inactive in another. Active and inactive are the calls of the source. The call rests on the fitted dose curve.

Experiments:
[1] = target: Acetylcholinesterase (Homo sapiens) (UniProt P22303); assay: Acetylcholinesterase (AChE) small molecule antagonists: colormetric cell-based qHTS assay (AID 1347395); further: nearly all actives have a fitted effect of over 30% in size; further: potency means the concentration at half of the fitted maximal effect
How it was run: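 SH-SY5Y cells; cpd 30 min 37 C; + DTNB/acetylthiocholine, 90 min 37 C; colorimetric thiocholine read; qHTS.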

[2] = target: Acetylcholinesterase (Homo sapiens) (UniProt P22303); assay: Acetylcholinesterase (AChE) small molecule antagonists: enzyme-based qHTS assay (AID 1347397); settings: Potency: AChE enzyme activity inhibition; outcome: AChE enzyme activity inhibition; further: nearly all actives have a fitted effect of over 55% in size
How it was run: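 In this quantitative HTS, compounds from the Tox21 10K collection were preincubated 30 min at ambient temperature with recombinant human AChE dispensed at 50 mU/mL. Hydrolysis of acetylthiocholine was then followed for 10 min by DTNB colour development.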

[3] = target: Acetylcholinesterase (Homo sapiens) (UniProt P22303); assay: Acetylcholinesterase (AChE) small molecule antagonists: fluorescence cell-based qHTS assay (AID 1347398); settings: Potency: AChE activity; outcome: AChE activity; further: nearly all actives have a fitted effect of over 50% in size
How it was run: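 Cells (SH-SY5Y) attached overnight, were dosed with compound or DMSO vehicle for 30 min at 37 C, and then incubated 40 min at room temperature with acetylthiocholine and Thiolite Green; green fluorescence indexed AChE activity.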

[4] = target: Acetylcholinesterase (Homo sapiens) (UniProt P22303); assay: Acetylcholinesterase (AChE) small molecule antagonists: enzyme-based qHTS assay with human liver microsomes (AID 1347399); settings: Potency: qHTS inhibition; outcome: qHTS inhibition; further: nearly all actives have a fitted effect of over 60% in size
How it was run: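 Recombinant human AChE (50 mU/mL in the enzyme mix) and human liver microsomes (0.25 mg/mL final) were preincubated with compound and NADPH (0.25 mg/mL final) for 30 min at 37 C. Acetylthiocholine/DTNB was then added; thiocholine was read colorimetrically after 10 min at room temperature.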

Sequence of Acetylcholinesterase (Homo sapiens) (P22303 whole entry, looked up): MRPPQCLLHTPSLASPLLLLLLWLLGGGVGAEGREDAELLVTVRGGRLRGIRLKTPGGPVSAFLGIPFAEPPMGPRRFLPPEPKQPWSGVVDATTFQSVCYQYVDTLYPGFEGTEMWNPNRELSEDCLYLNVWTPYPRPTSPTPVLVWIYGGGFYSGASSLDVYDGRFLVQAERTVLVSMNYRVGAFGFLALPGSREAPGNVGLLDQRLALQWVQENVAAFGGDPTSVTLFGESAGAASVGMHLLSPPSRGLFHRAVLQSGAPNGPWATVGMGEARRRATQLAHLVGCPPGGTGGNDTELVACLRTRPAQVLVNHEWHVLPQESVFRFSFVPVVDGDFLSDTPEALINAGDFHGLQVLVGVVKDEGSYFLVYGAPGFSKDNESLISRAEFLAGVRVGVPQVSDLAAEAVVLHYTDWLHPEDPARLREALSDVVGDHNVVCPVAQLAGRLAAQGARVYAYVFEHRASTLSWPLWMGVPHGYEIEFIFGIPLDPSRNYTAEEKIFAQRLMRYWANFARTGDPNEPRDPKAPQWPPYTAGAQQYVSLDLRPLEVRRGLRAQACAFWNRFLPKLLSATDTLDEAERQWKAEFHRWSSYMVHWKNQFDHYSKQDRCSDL

| SMILES | Potency [1] | Potency [2] | Potency [3] | Potency [4] |
| --- | --- | --- | --- | --- |
| CNc1ncnc2nc[nH]c12 | inactive | inactive | inactive | inactive |
| Cc1cccc(S(=O)(=O)O)c1C | inactive | inactive | inactive | inactive |
| Cc1cc(=O)[nH]c(=S)[nH]1 | inactive | inactive | inactive | inactive |
| COC(=O)Nc1nc2ccc(C(=O)C3CC3)cc2[nH]1 | inactive | inactive | inactive | inactive |
| CNC(=O)CN(CCN(CCN(CC(=O)[O-])CC(=O)NC)CC(=O)[O-])CC(=O)[O-].O.[Gd+3] | inactive | inactive | inactive | inactive |
| CCN(Cc1cccc(S(=O)(=O)O)c1)c1ccccc1 | inactive | inactive | inactive | inactive |
| CCCN(CCC)C(=O)C(CCC(=O)OCCCN1CCN(CCOC(=O)Cc2c(C)n(C(=O)c3ccc(Cl)cc3)c3ccc(OC)cc23)CC1)NC(=O)c1ccccc1 (stereo not given) | inactive | inactive | inactive | inactive |
| CC(=O)OCC(=O)[C@@]1(O)[C@H](C)C[C@H]2[C@@H]3CCC4=CC(=O)C=C[C@]4(C)[C@@]3(F)[C@@H](O)C[C@@]21C | inactive | inactive | inactive | inactive |
| O=C1CC2CC1C1CCCC21 (stereo not given) | inactive | inactive | inactive | inactive |
| NC(=O)N1c2ccccc2C=Cc2ccccc21 | 35.4 µM (active) and inactive | inactive | inactive | inactive |
| CO[C@@]1(NC(=O)Cc2cccs2)C(=O)N2C(C(=O)O)=C(COC(N)=O)CS[C@@H]21 | inactive | inactive | inactive | inactive |
| Cc1cc(Cc2ccc(N)c(C)c2)ccc1N | inactive | inactive | inactive | inactive |
| O=C(O)CNc1ccccc1 | inactive | inactive | inactive | inactive |
| O=C(c1ccc(O)cc1)c1ccc(O)cc1 | inactive | inactive | inactive | inactive |
| C#CC(C)N(C)C(=O)Nc1ccc(Cl)cc1 (stereo not given) | inactive | inactive | inactive | inactive |
| C[C@@H]1C[C@H]2O[C@@]3(O[C@@H]2C(C)(C)O)[C@H](O)[C@@]2(C)[C@@H]4CC[C@H]5C(C)(C)[C@@H](O[C@@H]6OC[C@@H](O)[C@H](O)[C@H]6O)CC[C@@]56C[C@@]46CC[C@]2(C)[C@@H]13 | inactive | inactive | inactive | inactive |
| C=C(C)C(=O)OCCO | inactive | inactive | inactive | inactive |
| Nc1cc([N+](=O)[O-])ccc1C(=O)O | inactive | inactive | inactive | inactive |
| CCC[Si](OC)(OC)OC | inactive | inactive | inactive | inactive |
| C=Cc1ccc(C)cc1 | inactive | inactive | inactive | inactive |

| SMILES | Potency [1] | Potency [2] | Potency [3] | Potency [4] |
| --- | --- | --- | --- | --- |
| c1ccc2c(c1)CCC2 | inactive | inactive | inactive | inactive |
| C=CCOC(=O)CCCCCCCC | inactive | inactive | inactive | inactive |
| NNCCc1ccccc1 | inactive | inactive | inactive | inactive |
| C=Cc1cccc(C)c1 | inactive | inactive | inactive | inactive |
| CC(C)=CCCC(C)CC(=O)O (stereo not given) | inactive | inactive | inactive | inactive |
| Cc1ccnc2c1NC(=O)c1cccnc1N2C1CC1 | inactive | inactive | inactive | inactive |
| CC(=O)CC(C)=O | inactive | inactive | inactive | inactive |
| OC[C@]1(O)OC[C@@H](O)[C@H](O)[C@@H]1O | inactive | inactive | inactive | inactive |
| O=C(NO)c1ccccc1 | inactive | inactive | inactive | inactive |
| CCCCC[C@H](O)/C=C/[C@H]1[C@H](O)CC(=O)[C@@H]1C/C=C\CCCC(=O)O | inactive | inactive | inactive | inactive |
| Cc1cccc2c1ccc1ccccc12 | inactive | inactive | inactive | inactive |
| CC(C)(C)C(=O)CCc1ccc(Cl)cc1 | inactive | inactive | inactive | inactive |
| CCn1ccnc1CC1COc2ccccc2O1 (stereo not given) | inactive | inactive | inactive | inactive |
| CC1(C)[C@@H]2CC[C@@]1(C)C(=O)C2 | inactive | inactive | inactive | inactive |
| C=CC(=O)OCC1CC2CC1C1CCC(COC(=O)C=C)C21 (stereo not given) | inactive | inactive | inactive | inactive |
| CC[N+](CC)(CC(=O)Nc1c(C)cccc1C)Cc1ccccc1 | inactive | inactive | inactive | inactive |
| CN1CC(=O)N/C1=N/C(=O)Nc1cccc(Cl)c1 | inactive | inactive | inactive | inactive |
| O=c1cc[nH]c(=O)[nH]1 | inactive | inactive | inactive | inactive |
| CC(C)[C@@H]1CC[C@@H](C)C[C@H]1O | inactive | inactive | inactive | inactive |
| CCCCN1CCCC[C@H]1C(=O)Nc1c(C)cccc1C | inactive | inactive | inactive | inactive |

| SMILES | Potency [1] | Potency [2] | Potency [3] | Potency [4] |
| --- | --- | --- | --- | --- |
| O=S(c1cc(Cl)cc(Cl)c1O)c1cc(Cl)cc(Cl)c1O | inactive | inactive | inactive | inactive |
| C=CCOC(=O)CC(C)C | inactive | inactive | inactive | inactive |
| CCCCN(CCO)CCCC | inactive | inactive | inactive | inactive |
| CC(C)N=C=NC(C)C | inactive | inactive | inactive | inactive |
| CC(C)c1cc(C(C)C)cc(C(C)C)c1 | inactive | inactive | inactive | inactive |
| CCCCCCOC(=O)c1ccc(O)cc1 | inactive | inactive | inactive | inactive |
| c1cc(N(CC2CO2)CC2CO2)ccc1Cc1ccc(N(CC2CO2)CC2CO2)cc1 (stereo not given) | inactive | inactive | inactive | inactive |
| C/C(=C(/OCCOc1ccc(Cl)cc1)c1ccc(Cl)cc1Cl)n1ccnc1 | inactive | inactive | inactive | inactive |
| CC(C)(C)c1cccc(C(C)(C)C)c1O | inactive | inactive | inactive | inactive |
| CCNc1cc(O)ccc1C | inactive | inactive | inactive | inactive |
| Cc1ccc(O)c2ncccc12 | inactive | inactive | inactive | inactive |
| CN1CN(C)CN(C)C1 | inactive | inactive | inactive | inactive |
| CCCC(=O)Nc1ccc(O)c(C(C)=O)c1 | inactive | inactive | inactive | inactive |
| C=C(C)C(=O)OCCN(C)C | inactive | inactive | inactive | inactive |
| CCCCCCCCCCCCCCCC(=O)O | inactive | inactive | inactive | inactive |
| C[C@]12C=CC(=O)C=C1CC[C@H]1[C@@H]3C[C@@H](O)[C@](O)(C(=O)CO)[C@@]3(C)C[C@H](O)[C@@]12F | inactive | inactive | inactive | inactive |
| CCN(Cc1cccc(S(=O)(=O)O)c1)c1ccc(C(=C2C=CC(=[N+](CC)Cc3cccc(S(=O)(=O)O)c3)C=C2)c2ccccc2S(=O)(=O)[O-])cc1 | inactive | inactive | inactive | inactive |
| C[CH2][Ge]([Cl])([CH2]C)[CH2]C | inactive | inactive | inactive | inactive |
| CCCCCCOC(C)=O | inactive | inactive | inactive | inactive |
| CC(=O)OCC(=O)[C@@]1(O)CCC2C3CCC4=CC(=O)CC[C@]4(C)C3[C@@H](O)C[C@@]21C (stereo not given in full) | inactive | inactive | inactive | inactive |
